The text below walks through data of PubChem BioAssay (EPA / NIEHS).

The structures appear in SMILES notation. Inconclusive results are not listed. The source made the active and inactive calls. How the source made its calls: active means hit-call score of the fitted dose curve at least 0.9, where 1 is the maximum; inconclusive means response in the unintended direction; inactive means score below 0.9.

Read-out in the assay: glucuronosyltransferase (UGT1A1), UGT1A1 (gene 54658)
The experiment in a line: CLD_UGT1A1_24hr: CellzDirect (CLD) Gene Expression Assay for glucuronosyltransferase (UGT1A1) at 24 hours (AID 2283696). As for the experimental part: CLD_24hr is a cell-based, multiplexed-readout assay that uses hepatocyte, a human liver primary cell, with measurements taken at 24 hours after chemical dosing in a 96-well plate.CLD_UGT1A1_24hr is one of 16 assay component(s) measured or calculated from the CLD_24hr assay. It is designed to make measurements of mRNA induction, a form of inducible reporter, as detected with chemiluminescence signals by Quantitative Nuclease Protection Assay (qNPA) technology.Data from the assay component CLD_UGT1A1_24hr was analyzed at the endpoint, CLD_UGT1A1_24hr, in the positive analysis fitting direction relative to DMSO as the negative control and baseline of activity. Using a type of inducible reporter, gain-of-signal activity can be used to understand changes in the reporter gene as they relate to the gene UGT1A1. Furthermore, this assay endpoint can be referred to as a primary readout. To generalize the intended target to other relatable targets, this assay endpoint is annotated to the transferase intended target family, where subfamily is glucuronosyltransferase.
Human hepatocyte cultures were treated daily for two consecutive days with fresh dosing solutions containing appropriate concentrations of the 320 ToxCast chemicals (chemical identities were blinded to CellzDirect and other ToxCast collaborators), vehicle control (0.2% DMSO), and positive control inducers as summarized in Table 1. Due to the large number of treatment groups and chemicals examined, the ToxCast chemicals were divided into two groups (spanning two independent cultures of hepatocytes from separate donor preparations (Hu778: ToxCast plates 1 and 2; Hu776: ToxCast plates 3 and 4). Each preparation of human hepatocyte cultures was treated with respective vehicle control, medium only control, set of six positive controls/reference chemicals for the five hepatic receptor pathways, and a subset of eight of the ToxCast chemicals (indoxacarb, pyrithiobac-sodium, norflurazon, cyhalofop-butyl, methomyl, thiram, acetochlor, and propiconazole). These replicate data, coupled with internal replicates designed within the blinded ToxCast chemical library, provided additional data to evaluate interindividual differences between hepatocyte preparations and their potential impact on chemical profiles.Cell morphology and integrity were evaluated using phase-contrast microscopy as an indicator of hepatocyte cell health (Tyson & Green, 1987). Cultures for each treatment group (i.e., media, vehicle [0.2% DMSO], positive control inducers [multiple concentrations], and the ToxCast chemicals [multiple concentrations]) were observed and cell morphology was assessed relative to vehicle control cultures at each harvest time point (0, 6, 24, or 48 h). […] Images were evaluated at the conclusion of the study to assess changes in cell integrity and account for the effects of chemical exposure on uncharacteristic changes in concentration-dependent gene expression profiles. The results from these determinations of apparent cytotoxicity were annotated (yes/no) alongside the corresponding qNPA data for reference.At the conclusion of each treatment period, hepatocyte cultures (96-well) were washed with 1 volume of HBSS, lysed by addition of 25 ul ArrayPlate lysis buffer (HTG, Tucson, AZ), and 70 ul/well of Denaturation Oil, denatured by incubation at 95C for 10 min, and frozen at approximately -70C until analysis by nuclease protection assay (qNPA) (Roberts et al., 2007). For qNPA analysis, cell lysates were thawed at 50C for approximately 30 min, qNPA probes were added, and samples were incubated at 95C for 10 min to begin the detection process by denaturing the target RNA, dissociating the duplexes and secondary structure hybridization. At the conclusion of the hybridization period, S1 nuclease reagent was added to each sample to digest all nonprotected nucleotides at 50C for 60-90 min. […]
Take `CCNc1nc(Cl)nc(NCC)n1`: the compound was classed as inactive.

As for `COc1ccc(C(c2ccc(OC)cc2)C(Cl)(Cl)Cl)cc1`, the AC50 was 20 µM (active).

As for `COc1nc(C)nc(NC(=O)NS(=O)(=O)c2ccccc2CCC(F)(F)F)n1`, the result was inactive.

`OC(c1ccc(Cl)cc1)(c1cncnc1)c1ccccc1Cl` (stereo not given): the compound was classed as inactive.

With `CCCCNC(=O)n1c(NC(=O)OC)nc2ccccc21`, the outcome was inactive.

As for `CCOC(=O)C(Cl)Cc1cc(-n2nc(C)n(C(F)F)c2=O)c(F)cc1Cl` (stereo not given), the compound was called inactive.

Take `CO/C=C(/C(=O)OC)c1ccccc1Oc1cc(Oc2ccccc2C#N)ncn1`: the compound was classed as inactive.

Regarding `CCON=C(CC)C1=C(O)CC(c2c(C)cc(C)cc2C)CC1=O` (stereo not given), the result was inactive.

For `CCOC(=O)CC(SP(=S)(OC)OC)C(=O)OCC` (stereo not given), the call was inactive.

In the case of `COC(=O)N(OC)c1ccccc1COc1ccn(-c2ccc(Cl)cc2)n1`, the result was inactive.

As to `C#CCOS(=O)OC1CCCCC1Oc1ccc(C(C)(C)C)cc1` (stereo not given), the compound was called inactive.

On to `CC(Oc1ccc(Cl)cc1Cl)C(=O)O` (stereo not given), for which the compound was called inactive.

As to `Cc1cc(Cl)ccc1OCC(=O)O`, the call was inactive.

For `Cc1c(F)c(F)c(COC(=O)C2C(/C=C(\Cl)C(F)(F)F)C2(C)C)c(F)c1F` (stereo not given), the result was inactive.

With `N#Cc1cc(Br)c(O)c(Br)c1`, the compound was classed as inactive.

As for `COc1nc(NC(C)C)nc(NC(C)C)n1`, the call was inactive.

For the compound `O=C(Nc1ccccc1)Nc1ccnc(Cl)c1`, the compound was called inactive.

As to `COc1cnc(OC)n2nc(NS(=O)(=O)c3c(OCC(F)F)cccc3C(F)(F)F)nc12`, the outcome was inactive.

For `CC(C)Oc1cc(-n2nc(C(C)(C)C)oc2=O)c(Cl)cc1Cl`, the compound was classed as inactive.

As to `O=C(O)COc1nc(Cl)c(Cl)cc1Cl`, the outcome was inactive.

For the compound `Fc1ccc(Oc2ccnc3cc(Cl)cc(Cl)c23)cc1`, the outcome was inactive.

For the compound `CCCCOC(=O)c1ccccc1C(=O)OCCCC`, the compound was classed as inactive.

Consider `C=CC1(C)OC(=O)N(c2cc(Cl)cc(Cl)c2)C1=O` (stereo not given), for which the compound was called inactive.

Regarding `CCNc1nc(Cl)nc(NC(C)C)n1`, the AC50 was 6.52 µM (active).

As to `CCOc1cc(Oc2ccc(C(F)(F)F)cc2Cl)ccc1[N+](=O)[O-]`, the outcome was inactive.

In the case of `COC(=O)C=C(C)OP(=O)(OC)OC`, the call was inactive.

In the case of `CS/C(C)=N/OC(=O)N(C)SN(C)C(=O)O/N=C(\C)SC`, the outcome was inactive.

On to `CC1=C(C(=O)Nc2ccccc2)SCCO1`, for which the outcome was inactive.

Regarding `CCOP(=S)(OCC)SCn1c(=O)oc2cc(Cl)ccc21`, the compound was classed as inactive.

Consider `COC(=O)c1ccccc1C(=O)OC`, for which the compound was called inactive.

On to `CCCC1COC(Cn2cncn2)(c2ccc(Cl)cc2Cl)O1` (stereo not given), for which the call was inactive.

Regarding `COP(=S)(OC)Oc1nc(Cl)c(Cl)cc1Cl`, the compound was classed as inactive.

On to `CC1COC(Cn2cncn2)(c2ccc(Oc3ccc(Cl)cc3)cc2Cl)O1` (stereo not given), for which the compound was classed as inactive.

With `COC(=O)C(C)Oc1ccc(Oc2ccc(Cl)cc2Cl)cc1` (stereo not given), the compound was called inactive.

With `Cc1ccc(-c2c(Cl)nc(C#N)n2S(=O)(=O)N(C)C)cc1`, the outcome was inactive.

Regarding `CNC(=O)ON=CC(C)(C)SC`, the result was inactive.

`CCCN(CCC)c1c([N+](=O)[O-])cc(S(N)(=O)=O)cc1[N+](=O)[O-]`: the compound was called inactive.

Turning to `CCCCNC(=O)OCC#CI`, the compound was called inactive.

Consider `COc1nc(C)nc(NC(=O)NS(=O)(=O)c2ccccc2Cl)n1`, for which the result was inactive.

As to `N#Cc1nn(-c2c(Cl)cc(C(F)(F)F)cc2Cl)c(N)c1S(=O)C(F)(F)F` (stereo not given), the compound was classed as inactive.
